Compound activity from PubChem BioAssay.
Only a selection was taken, and hits are over-represented in it overall.
CBX7 AlphaScr – CBX7 inhibition, primary AlphaScreen; AlphaScreen His6-CBX7 / biotin-H3K27me3 peptide binding; stronger effect = lower value; normalised signal (fraction of DMSO) (no concentration beside the values); O95931; 66,000 tested, 1.1% active; in the data active = normalised signal below about 0.5
Target sequence (O95931 whole entry, looked up): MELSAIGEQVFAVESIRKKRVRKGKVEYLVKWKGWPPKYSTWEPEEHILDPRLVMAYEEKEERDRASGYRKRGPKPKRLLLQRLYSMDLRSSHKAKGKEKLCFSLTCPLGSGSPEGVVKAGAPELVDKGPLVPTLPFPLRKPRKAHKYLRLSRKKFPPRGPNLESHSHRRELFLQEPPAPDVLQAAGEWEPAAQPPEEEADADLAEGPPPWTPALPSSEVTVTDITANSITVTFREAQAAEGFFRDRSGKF
* = called active by the depositor; ! = not active in a repeat.

SMILES	CBX7 AlphaScr
Cc1ccc2c(c1)-c1c(cnn1CC(=O)N1CC(C)CC(C)C1)CO2 (stereo unspecified)	1
NC(=O)c1nnn(-c2nonc2N)c1CSc1nc2ccccc2o1	0.73
CCOC(=O)c1cnc2c(C)cccc2c1Nc1ccc(C)c(C)c1	1.5
O=C(O)c1cccc(Nc2nc(-c3ccccn3)cs2)c1	0.15*
Cc1cccc(C)c1Nc1c(-c2cccs2)nc2ccccn12	1.1
COc1cccc(C(=O)Nc2c(-c3ccc(F)cc3)nc3cc(C)ccn23)c1	0.94
Cn1nc(C(F)(F)C(F)F)cc1-c1ccccc1O	0.98
COc1ccc(C(C(=O)NC2CCCCC2)N2CCCC(C)C2)cc1 (stereo unspecified)	0.96
Cc1oc(-c2cccc(Cl)c2)nc1CN1CCCC(C(=O)NC2CCCCC2)C1 (stereo unspecified)	1
COCCNC(=O)c1ccc2c(c1)N(Cc1cc(C)ccc1C)C(=O)c1ccccc1S2	0.96
CCCNC(=O)C1CCN(C(=O)c2cc3sccc3n2Cc2ccc(Cl)cc2)CC1	1.1
Cc1ccnc(N2C(=O)c3ccccc3C2Nc2ccccc2F)c1 (stereo unspecified)	1
COc1ccc(-c2nc3nc(C)cc(C)n3c2Nc2ccccc2C)cc1	1
Clc1ccc(-c2csc(Nc3ccc(Br)cc3)n2)cc1Cl	0.46*!
O=C(NCCCN1CCOCC1)c1cc(-c2ccco2)on1	0.95
CC(C)CCNC(=O)c1cc2c(s1)-c1ccccc1OC2	1
O=C(O)c1ccc(Nc2nc(-c3ccncc3)cs2)cc1	0.91
Cc1ccc(-n2c(-c3ccccc3)cc3c2CC(C)(C)CC3=O)cc1Cl	0.82
Cc1ccn2c(Nc3ccccc3)c(-c3ccccn3)nc2c1	0.06*
O=C(Cn1ncc2ccsc2c1=O)NCCCc1ccccc1	1
CCCSCCCNC(=O)CN1C(=O)CC(C)(C)Sc2ccccc21	1
CCOC(=O)c1cnc2ccc(C)cc2c1Nc1cccc(C)c1	0.99
COc1ccc(CSc2nc3ccccc3[nH]2)cc1	0.97
O=C(CCCN1C(=O)c2cccnc2C1=O)Nc1ccc(F)c(F)c1	1.1
CC(C)CCNC(=O)c1cc(-c2ccncc2)nc2ccc(S(=O)(=O)N3CCC(C)CC3)cc12	1
SMILES	CBX7 AlphaScr
CCCCN(CCCC)S(=O)(=O)c1ccc(C(=O)Nc2nnc(C)o2)cc1	0.0047*
O=C(CC1Sc2ccccc2NC1=O)Nc1ccc2c(c1)OCO2 (stereo unspecified)	0.89
COc1ccccc1-c1nnc(NC(=O)c2ccc(S(=O)(=O)N3CCCC3)cc2)o1	0.62
COc1ccc(C)cc1S(=O)(=O)NCCc1c(C)[nH]c2c(C)cccc12	0.92
Cc1ccc(CCNC(=O)C2CCN(Cc3nc(-c4ccccc4F)oc3C)CC2)cc1	1.1
O=C(NC(c1ccccc1)c1ccccc1)C1CCCN1S(=O)(=O)c1cccc2cccnc12 (stereo unspecified)	0.93
CCOC(=O)c1cnc2c(C)cc(C)cc2c1Nc1ccc(C)cc1	1.3
CCOC(=O)c1cnc2c(C)cccc2c1Nc1ccc(N(CC)CC)cc1	0.12*
CCN(CC)S(=O)(=O)c1ccc2c(c1)N(CC(=O)NCc1ccc(F)cc1)C(=O)CO2	0.99
COc1cc(OC)c(OC)cc1CN1CCN(Cc2ccccc2Cl)CC1	0.99
Cc1cc2ncn(CC(O)COc3ccc(C(=O)O)cc3)c2cc1C (stereo unspecified)	1
Cc1ccc2nsnc2c1NC(=O)c1cc(Cl)ccc1Cl	1
COc1ccc(-c2nc(-c3ccccc3)c(-c3cccs3)[nH]2)cc1	0.82
Cc1cccc(NC(=O)C(=O)NCCCn2ccnc2)c1	0.42*
O=C(Nc1nnc(-c2ccc(F)cc2)o1)c1ccc(S(=O)(=O)N2CCCC2)cc1	0.013*
CC12CCCCC1c1c(ccc3ccccc13)C(=O)N2 (stereo unspecified)	0.99
Cc1cccc(C)c1NC(=O)C(c1ccccc1)N1CCc2ccccc21 (stereo unspecified)	0.87
c1cnc(Nc2nc(-c3ccncc3)cs2)nc1	1.1
COc1cccc(-n2c(-c3ccc(C)cc3)cc3c2CC(C)(C)CC3=O)c1	0.35*
COc1ccccc1OCc1nc(C#N)c(NCc2ccccc2Cl)o1	0.81
COc1ccc(C(=O)N2CC(=O)Nc3ccc(C)cc3C2c2ccc(F)cc2)cc1 (stereo unspecified)	0.74
Cc1nc(C)c(-c2csc(Nc3cccc(C(=O)O)c3)n2)s1	1.1
CSCC[C@@H](C(=O)Nc1ccc2c(c1)OCO2)N1Cc2ccccc2C1=O	0.62
Cc1ccc(-c2nc3ncccn3c2Nc2c(C)cccc2C)cc1	0.9
O=C(Nc1ncc(Cc2ccccc2Cl)s1)c1cccc2ccccc12	0.9
SMILES	CBX7 AlphaScr
Cc1ccc(Nc2ccc(NCc3ccccc3)nn2)cc1Cl	0.91
O=C(NCc1ccc(F)cc1)c1ccc2c(c1)NC(=O)c1ccccc1S2	0.98
O=S(=O)(c1ccc2nc(-c3ccccc3)[nH]c2c1)N1CCCCC1	0.78
CC(C)OCCCNC(=O)[C@H](CSCc1ccccc1)N1Cc2ccccc2C1=O	0.95
O=C(Nc1cccc(Cl)c1)C1CCCN(S(=O)(=O)c2cccs2)C1 (stereo unspecified)	1
COc1ccc(-c2cc(-c3c(O)c(OC)c4occc4c3OC)[nH]n2)cc1OC	0.45*
Brc1ccc(-c2cn3c4ccccc4nc3n2CCN2CCOCC2)cc1	0.87
COc1ccc(-c2n[nH]c(C)c2-c2ccc3c(c2)OCCCO3)c(O)c1	0.45*
O=C(NCCc1ccccc1)C1c2ccccc2C(=O)N1Cc1ccc(F)cc1 (stereo unspecified)	0.98
COc1ccccc1NC(=O)CSc1nccn1-c1cccc(Cl)c1	0.97
CC(NS(=O)(=O)c1cccc2cccnc12)c1ccccc1 (stereo unspecified)	1
CC(C)CC(=O)NC(c1cccs1)c1ccc2cccnc2c1O (stereo unspecified)	0.1*
O=C(Nc1nnc(C2CC2)o1)c1ccc(S(=O)(=O)N2CCCCCC2)cc1	0.0011*
O=C(Nc1c(F)cccc1F)N(Cc1cccnc1)Cc1ccccc1Cl	0.93
COc1ccc(C(=O)C(C)Sc2nc3ccccc3[nH]2)cc1 (stereo unspecified)	0.99
COc1ccc2[nH]cc(CCNC(=O)CCC(=O)O)c2c1	0.93
COc1ccccc1-n1cnc2cc(NCc3ccc(N(C)C)cc3)ccc21	0.24*
Cc1nc2c(C(=O)NC3CCCCC3)cnn2c(C)c1Cc1cccc(Cl)c1	0.98
Cc1ccn2c(Nc3ccccc3C)c(-c3ccc(Cl)cc3)nc2c1	0.85
COCc1cc(=O)[nH]c(Nc2nc3ccccc3o2)n1	0.12*
CCCc1c2c(nn1-c1cc(Cl)ccc1OC)CC(C)(C)CC2=O	1
CCc1cc(-c2[nH]ncc2-c2ccc3c(c2)OCCO3)c(O)cc1O	0.69
Cc1ccc(Cl)cc1N1CCN(CCNC(=O)CN2C(=O)CSc3ncccc32)CC1	1
COCc1cc(CN2CCC(C)CC2)c(O)c2ncccc12	0.0039*
Oc1c(C(Nc2ccccn2)c2ccccc2)ccc2cccnc12 (stereo unspecified)	0.01*
COc1cc(Nc2nc(-c3cc(C)ccc3C)cs2)c(OC)cc1Cl	0.69
O=C1c2ccccc2C(Nc2cccc(C(F)(F)F)c2)N1Cc1ccc2c(c1)OCO2 (stereo unspecified)	0.98
